According to a collection of fitness landscapes (doi:10.1016/j.celrep.2020.107928):
The full ranking holds about 81,000 sequences; the median of “one-hybrid fitness for binding parS DNA” is about -0.17, and the highest 2% start at about 0.51. Shown is part of a subset that was picked to be rich in the highest values.

B1: Caulobacter ParB omega fusion; a variant is named by its letters at X, in order, B8GW30 (parent)
chain: MESVVVGEPGMSEGRRGLGRGLSALLGEVDAAPAQAPGEQLGGSREAPIEILQRNPDQPRRTFREEDLEDLSNSIREKGVLQPILVRPSPDTAGEYQIVAGERAWRAAQRAGLKTVPIMVRELDDLAVLEIGIIENVQRADLNVLEEALSYKVLMEKFERTQENIAQTIGKSXSHVANXMRLLXLPDEVQSYLVSGELTAXHARAIAAAADPVALAKQIIEGGLSVRETEALARKAPNLSAGKSKGGRPPRVKDTDTQALESDLSSVLGLDVSIDHRGSTGTLTITYATLEQLDDLCNRLTRGI

Variants of: B1
Assay: one-hybrid fitness for binding parS DNA (scaled: cognate 1, non-cognate 0); higher = stronger binding
Conditions: with parS DNA site
In short: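 Bacterial one-hybrid selection in E. coli USO rpoZ- hisB- pyrF- with a HIS3 reporter carrying the site 19 bp from the promoter, screening Caulobacter ParB libraries with four specificity codons randomised (NNS). Cells grew 48 hours at 37°C on M9-minus-histidine plus 0.1 mM IPTG and 5 mM 3-AT. Plasmids before and after selection were Illumina-sequenced, three replicate libraries pooled, and variants under 10 reads dropped. Fitness is the log change in variant-to-wild-type read ratio, rescaled to cognate 1, non-cognate 0.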

one-hybrid fitness for binding parS DNA, 0.308:
RGET

one-hybrid fitness for binding parS DNA, 0.758:
RCET

one-hybrid fitness for binding parS DNA, 0.5:
RHQA

one-hybrid fitness for binding parS DNA, ≤ 0.2:
PFSC
GKMI
LFDL
TQEV
FSIS
RVNH
RVGD
RVNP
PRGK
VWDG
IEKT
VALY
GQET
SLYK
GKPL
RAEK
RDET
RPET
RHEK
RAEI
EKRG
SQQG
TPYC
VTLR
QKRV
QSKN
QNAM
EGGH
VPIN
DWQR
RMEF
EFET
RIEK
RIEF
PFET
REET
PTPR
QSVP
AQRA
WPTL
GPKW
RLEK
RTEP
RKER
AEWH
ISIL
LPPC
TELP
PLFM
HICT
SMNV
SGQL
LYHP
NTQA
DTQA
RDQA
VRKH
GAVT
RVVL
YEHG
GAFN
CTDH
PIDR
SPPW
IYKI
CLQA

one-hybrid fitness for binding parS DNA, 0.309:
RMEM

one-hybrid fitness for binding parS DNA, 0.783:
RLET

one-hybrid fitness for binding parS DNA, 0.899:
RVNT

one-hybrid fitness for binding parS DNA, 0.593:
RCQA

one-hybrid fitness for binding parS DNA, 0.364:
RGQA

one-hybrid fitness for binding parS DNA, 0.451:
RVGN

one-hybrid fitness for binding parS DNA, 0.731:
RMET

one-hybrid fitness for binding parS DNA, 0.401:
RKEY

one-hybrid fitness for binding parS DNA, 0.75:
RTET

one-hybrid fitness for binding parS DNA, 0.458:
RLEY

one-hybrid fitness for binding parS DNA, 0.799:
RKET

one-hybrid fitness for binding parS DNA, 0.404:
RWQA

one-hybrid fitness for binding parS DNA, 0.655:
RFET

one-hybrid fitness for binding parS DNA, 0.734:
RHET

one-hybrid fitness for binding parS DNA, 0.214:
RHEM

one-hybrid fitness for binding parS DNA, 0.349:
RTEN

one-hybrid fitness for binding parS DNA, 0.926:
RVCT

one-hybrid fitness for binding parS DNA, 0.674:
RRET

one-hybrid fitness for binding parS DNA, 0.462:
RVCY

one-hybrid fitness for binding parS DNA, 0.627:
RTQA

one-hybrid fitness for binding parS DNA, 0.555:
RSQA

one-hybrid fitness for binding parS DNA, 0.68:
RAET

one-hybrid fitness for binding parS DNA, 0.574:
RMQA

one-hybrid fitness for binding parS DNA, 0.653:
RSET

one-hybrid fitness for binding parS DNA, 0.924:
RVGT

one-hybrid fitness for binding parS DNA, 0.709:
RIET

one-hybrid fitness for binding parS DNA, 0.422:
RKRY

one-hybrid fitness for binding parS DNA, 0.382:
RVCM
